# Assay results from PubChem BioAssay.
# Activity calls are given as the source filed them. Unless noted, no rule for the calls is given here.
# Legend:
# [1] = system: XIP peptide (Xip251-270) binding; assay: XIP fragment 251-270 binding compounds – biochemical, small-molecule microarray, fluorescence 635/667 nm, 0.1 µg/mL protein, primary screen (AID 1182); conditions: fluorescent protein binding, 635 nm, higher = more signal, called active from +8 up or from −8 down
# [2] = system: XIP peptide (Xip251-270); assay: compounds binding XIP fragment 251-270 – biochemical, small-molecule microarray, fluorescence 635/667 nm, 0.5 µg/mL protein, primary screen (AID 1183); conditions: fluorescence 635 nm, higher = more signal
# [3] = blood-stage malaria parasite viability loss – strain 3D7, DAPI fluorescence, 100 nL, primary screen (AID 1184);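 also: parasites grown inside human red blood cells in medium with human serum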; conditions: P. falciparum 3D7 growth, 3 d, higher = more signal
# [4] = biological target: Homeobox protein Hox-A13 (Mus musculus) (UniProt Q62424); assay: disruptors of Hoxa13 oligonucleotide interaction – biochemical, fluorescence polarization, labeled oligonucleotide, primary screen (AID 1185); conditions: Hoxa13:DNA binding, 15 min, higher = more signal, called active from +8 up or from −8 down
# Sequence of Homeobox protein Hox-A13 (Mus musculus) (Q62424 whole entry, looked up): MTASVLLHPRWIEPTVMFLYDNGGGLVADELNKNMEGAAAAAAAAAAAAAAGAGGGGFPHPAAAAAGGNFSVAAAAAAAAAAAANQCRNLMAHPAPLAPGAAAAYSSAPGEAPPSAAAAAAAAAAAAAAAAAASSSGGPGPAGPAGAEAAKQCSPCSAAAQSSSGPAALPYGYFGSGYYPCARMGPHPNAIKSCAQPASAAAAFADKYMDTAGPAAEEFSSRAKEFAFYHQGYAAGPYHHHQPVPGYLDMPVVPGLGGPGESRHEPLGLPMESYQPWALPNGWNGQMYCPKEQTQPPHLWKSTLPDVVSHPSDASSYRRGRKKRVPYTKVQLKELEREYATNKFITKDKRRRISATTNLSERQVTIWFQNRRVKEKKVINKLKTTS
# [5] = blockers of DNA damage checkpoint Chk1 activation – imaging, HeLa, hydroxyurea, phospho-Chk1 antibody, percent positive cells, primary screen (AID 1186); conditions: hydroxyurea-induced phospho-Chk1 immunofluorescence imaging, higher = more signal
# [6] = blockers of DNA damage checkpoint Chk1 activation – imaging, HeLa, hydroxyurea, phospho-Chk1 nuclear intensity, primary screen (AID 1187); conditions: hydroxyurea-induced phospho-Chk1 immunofluorescence imaging, higher = more signal
SMILES,composite z-score [1],composite z-score [2],z-score [3],z-score [4],z-score [5],z-score [6]
O=C1C2C=CC(C(O)c3cccs3)N(Nc3ccc([N+](=O)[O-])cc3)C2C(=O)N1c1ccccc1 (stereo unspecified),0.396 (inactive),-0.0032,-0.965,-4.16 (inactive),-0.479 (inactive),-0.779 (inactive)
COc1ccc([Si](C)(C)[C@@H]2[C@@H](CC(=O)N3Cc4ccccc4C[C@H]3CO)O[C@]3(C(=O)N(Cc4ccc(N5CCOC5=O)cc4)c4ccccc43)[C@H]2C)cc1,2.28 (inactive),0.83,-1.82,-1.43 (inactive),-0.262 (inactive),-0.106 (inactive)
C=CCC(OC(C)=O)[C@@H]1[C@@H](N(Cc2cccc3ccccc23)C(=O)Cc2ccc(OC)cc2)c2cc(OCCCO)ccc2N1C(=O)c1ccc2ccccc2c1 (stereo partly specified),-0.129 (inactive),0.174,-2.64,-2.33 (inactive),-0.325 (inactive),-0.0189 (inactive)
CCCC[C@H]1C[C@@H]1[C@@H]1N(C(C)=O)[C@H](c2cccc(OC)c2)CC12CC2,-0.233 (inactive),-1.04,-0.313,-3.27 (inactive),0.368 (inactive),0.638 (inactive)
CC(=O)NCCCC[C@@H]1NC(=O)[C@H]2C[C@@H](C(=O)NCCCCCCNC(=O)CS)[C@@H](c3cccc(OCCO)c3)N2C1=O,2.82 (inactive),0.349,0.287,-4.38 (inactive),0.0478 (inactive),1.23 (inactive)
O=C(NCc1ccccc1)[C@@H]1c2ccccc2C(=O)N(Cc2ccc(OC(F)(F)F)cc2)[C@H]1c1ccc(CO)cc1,-0.304 (inactive),0.56,-0.655,-2.53 (inactive),0.0188 (inactive),0.243 (inactive)
C[C@]1(C(=O)O)c2ccccc2C(=O)N(Cc2cc(F)cc(C(F)(F)F)c2)[C@H]1c1ccc(CO)cc1,0.342 (inactive),0.778,0.832,-1.83 (inactive),0.117 (inactive),0.239 (inactive)
NC(=O)NCC#Cc1ccc2c(c1)[C@]1(C(=O)N2)[C@H](c2ccc(OCCO)cc2)N2[C@H](c3ccccc3)[C@H](c3ccccc3)OC(=O)[C@H]2[C@@H]1C(=O)NC[C@H](O)c1ccccc1,-0.133 (inactive),0.594,-0.833,-3.2 (inactive),-0.261 (inactive),-0.572 (inactive)
CN1C(=O)C2C=CC(C(O)c3ccc(-c4ccccc4)s3)N(NC(=O)OC(C)(C)C)C2C1=O (stereo unspecified),0.359 (inactive),0.912,0.428,-4.15 (inactive),0.307 (inactive),0.239 (inactive)
CN(C)CCCC[C@@H]1NC(=O)[C@@H]2C[C@H](C(=O)NCCCCCN)[C@H](c3cccc(OCCO)c3)N2C1=O,1.14 (inactive),0.898,-0.0568,-1.29 (inactive),-0.523 (inactive),0.0431 (inactive)
CCN(CC)c1ccc(N2CC=CC34O[C@@H]5C=CCCOC(=O)C5[C@H]3C(=O)N(C(C)CO)[C@@H]4C2=O)cc1 (stereo partly specified),0.587 (inactive),0.77,0.479,-6.31 (inactive),1.74 (inactive),0.865 (inactive)
COc1ccc(C(=O)Nc2cccc(CN3C(=O)[C@]4(O[C@H](CC(=O)N5Cc6ccccc6C[C@H]5CO)[C@@H]([Si](C)(C)c5ccc(OC)cc5)[C@@H]4C)c4ccccc43)c2)cc1,-0.335 (inactive),0.697,-2.94,-2.35 (inactive),1.01 (inactive),0.835 (inactive)
N#Cc1ccc(C(O)C2C=CC3C(=O)NC(=O)C3N2Nc2ccc(Cl)cc2Cl)cc1 (stereo unspecified),1.42 (inactive),0.0653,0.684,-5.63 (inactive),0.731 (inactive),0.688 (inactive)
CC(C)C(=C=CC[C@H](O)c1ccccc1OCCO)C[C@H](O)COCc1ccccc1,-0.182 (inactive),0.619,-1.78,-4.94 (inactive),0.233 (inactive),-0.371 (inactive)
COc1ccc([Si](C)(C)[C@H]2[C@H](CCO)O[C@@]3(C(=O)N(Cc4cccc(N(C=O)c5ccccc5)c4)c4ccccc43)[C@@H]2C)cc1,0.293 (inactive),0.665,-2.57,-0.557 (inactive),-1.73 (inactive),-0.831 (inactive)
COc1ccc(C(O)C2C=CC3C(=O)N(c4ccccc4)C(=O)C3N2Nc2ccc(C#N)cc2)cc1OCc1ccccc1 (stereo unspecified),0.496 (inactive),0.556,-0.474,0.712 (inactive),-0.405 (inactive),-0.669 (inactive)
CN(C)C(=O)[C@]1(Cc2ccccc2)N=C(c2ccc(OCCCO)cc2)O[C@@H]1c1ccccc1CN=[N+]=[N-],0.245 (inactive),0.764,-2.6,-4.47 (inactive),0.0164 (inactive),0.304 (inactive)
COCCOC(=O)N1C(=O)[C@@]2(c3cc(C#CCC(C(=O)OC)C(=O)OC)ccc31)[C@H](C(=O)Nc1nc3ccccc3s1)[C@H]1C(=O)O[C@H](c3ccccc3)[C@H](c3ccccc3)N1[C@@H]2c1ccc(O)cc1,0.224 (inactive),0.599,-1.52,-1.93 (inactive),0.119 (inactive),0.359 (inactive)
[N-]=[N+]=NCc1ccccc1[C@@H]1OC(c2ccc(OCCCO)cc2)=N[C@]1(Cc1ccccc1N=[N+]=[N-])C(=O)O,1.21 (inactive),0.722,-1.9,-3.59 (inactive),0.277 (inactive),0.585 (inactive)
CC(C)=CCCC(C)=CC(O)C1C=CC2C(=O)NC(=O)C2N1Nc1ccccn1 (stereo unspecified),0.113 (inactive),0.628,0.563,-4.67 (inactive),0.282 (inactive),-0.0205 (inactive)
CC(C)C(O)C1C=CC2C(=O)NC(=O)C2N1Nc1ccccn1 (stereo unspecified),0.163 (inactive),0.943,0.17,-3.11 (inactive),-0.446 (inactive),-0.67 (inactive)
C=CCC(OC(C)=O)[C@@H]1[C@@H](N(Cc2cccc3ccccc23)C(=O)c2ccc(-c3ccccc3)cc2)c2cc(OCCCO)ccc2N1C(=O)Cc1ccc2ccccc2c1 (stereo partly specified),-0.419 (inactive),-0.347,0.0788,-0.896 (inactive),0.547 (inactive),0.582 (inactive)
C[C@@H]1NC(=O)C([C@@H](C)OCc2ccccc2)NC(=O)[C@@]23C(=O)N[C@@H](Cc4ccccc4)C2[C@H](C)[C@@]2(C)O[C@H]2C3/C=C/C/C=C\CNC1=O (stereo partly specified),-0.501 (inactive),-0.458,0.0074,-7.4 (inactive),-0.0202 (inactive),-0.0344 (inactive)
C=CCNC(=O)[C@@H]1[C@H]2C(=O)O[C@H](c3ccccc3)[C@H](c3ccccc3)N2[C@H](c2ccc(OCCO)cc2)[C@@]12C(=O)Nc1ccc(C#CC3(O)CCCCCC3)cc12,1.02 (inactive),0.774,-1.73,-1.92 (inactive),-0.0427 (inactive),-0.271 (inactive)
O=C1O[C@H](Cc2ccccc2)[C@@H]2[C@H]3C=CCCC=C3CN2[C@H]1Cc1ccc(O)cc1,0.127 (inactive),-0.61,-0.947,-9.53 (active),0.167 (inactive),-0.122 (inactive)
COc1ccc([Si](C)(C)[C@@H]2[C@@H](CC(=O)N3CCC[C@H]3CO)O[C@]3(C(=O)N(Cc4cccc(N5CCCCC5=O)c4)c4ccccc43)[C@H]2C)cc1,2.84 (inactive),0.799,-1.26,-2.93 (inactive),-0.515 (inactive),0.336 (inactive)
